High-throughput results from PubChem.
GLP-1R agonist: qHTS of GLP-1 Receptor Agonists. AID 624172, 2012. HEK293 GLP-1R CRE-luciferase, luminescence, 4-6 h; cells express a hypersensitive GLP-1R form. Glucagon-like peptide 1 receptor (Homo sapiens), P43220. Potency, µM (series often up to 45.6 µM), most hits filed as activators. 380,000 tested, 0.007% active
Target sequence (P43220 whole entry, looked up): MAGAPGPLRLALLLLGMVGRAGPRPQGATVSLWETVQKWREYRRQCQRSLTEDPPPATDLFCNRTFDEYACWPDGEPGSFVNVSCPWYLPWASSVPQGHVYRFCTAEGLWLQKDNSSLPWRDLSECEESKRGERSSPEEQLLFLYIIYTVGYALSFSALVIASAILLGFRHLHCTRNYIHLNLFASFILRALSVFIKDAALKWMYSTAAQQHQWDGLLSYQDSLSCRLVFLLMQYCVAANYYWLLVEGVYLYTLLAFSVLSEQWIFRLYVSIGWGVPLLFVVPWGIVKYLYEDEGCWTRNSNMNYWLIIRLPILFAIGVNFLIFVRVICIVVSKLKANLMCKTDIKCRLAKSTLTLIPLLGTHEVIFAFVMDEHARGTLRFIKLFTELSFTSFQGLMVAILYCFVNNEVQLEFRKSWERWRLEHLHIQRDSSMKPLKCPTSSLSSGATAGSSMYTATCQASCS
GLP1R cytotox: qHTS of GLP-1 Receptor Inverse Agonists: Cytotox Screen. 410,000 tested, 0.13% active. Potency, µM (highest dose often 38.3 µM), hits mostly inhibitors. AID 624418, 2012. HEK293 cAMP-luciferase reporter cells, luminescence, 24 h;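 also: loss of luciferase light is scored as toxicity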
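Luminescence readout: signal drop marks cytotoxicity. Plated cells grew 12 h at 37 °C, 5% CO2, received 23 nL compound for 24 h, then got luciferase reagent, read after 12 min at RT.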
ClpP mod: qHTS Assay for Activators of ClpP | purified B. subtilis ClpP, FRET peptide cleavage, 20 min | ATP-dependent Clp protease proteolytic subunit (Bacillus subtilis (strain 168)), P80244 | 340,000 tested, 1.9% active | Potency, µM (highest dose often 57.5 µM); active = well fitted falling curve with a large enough effect; inconclusive = small, poorly fitted or top-dose-only effect; inactive = no such curve, though single readings can be large or run the other way; also: the source files actives as falling curves though it sought activators and does not explain the sign; nearly all actives have a fitted effect of over 65% in size
Target sequence (P80244 whole entry, looked up): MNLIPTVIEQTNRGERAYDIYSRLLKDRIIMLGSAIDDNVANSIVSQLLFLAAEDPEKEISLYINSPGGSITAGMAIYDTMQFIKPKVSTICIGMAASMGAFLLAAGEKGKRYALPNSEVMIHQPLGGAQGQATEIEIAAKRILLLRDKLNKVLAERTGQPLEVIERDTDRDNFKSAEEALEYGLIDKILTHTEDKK
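Purified B. subtilis ClpP, 10 microg/mL final in Tris/HCl pH8 with KCl, BSA, glycerol and Tween-20, cleaved an Abz/nitrotyrosine-quenched decapeptide. Fluorescence (ex 320, em 430) was read at 0 and 20 min at room temperature. Delta was normalized to 5.8 microM ADEP and DMSO/no-enzyme controls.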
GLP1R inv ag: qHTS of GLP-1 Receptor Inverse Agonists (Inhibition Mode); Glucagon-like peptide 1 receptor (Homo sapiens), P43220; HEK293 GLP-1R CRE-luciferase, luminescence, 24 h; GLP-1R form is constitutively active; Potency, µM (doses to about 38.3 µM), actives largely listed as inhibitors; 410,000 tested, 1.6% active; AID 624417, 2012; also: nearly all actives have a fitted effect of over 55% in size
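Inverse agonism was detected as reduced cAMP-driven luciferase luminescence after 24 h compound treatment. The cells were HEK293 clones expressing constitutively active human GLP-1R with the reporter. Reporter-only and GPR119 cell lines served as counterscreen controls.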
Large screens that a line does not name were inactive. Only some compounds are listed: those with a hit (about 3.2% of all), similar ones and a draw of the others. Unless noted, calls follow the shape of the dose curve; as a rule, active = well fitted curve in the direction sought with a large enough effect; inconclusive = small, poorly fitted or top-dose-only effect, or another doubt; inactive = no such curve, though single readings can be large; an effect the other way counts as inactive or inconclusive.

CNC(=S)N(CCc1ccccc1)Cc1cc2cc(OC)c(OC)cc2[nH]c1=O	ClpP mod 35µM
CCN1C(=O)C(Cc2nc3ccccc3c(=O)n2-c2cccc(C)c2)c2ccccc21 (stereo not drawn)	none (no result: GLP-1R agonist)
CCN1CCN(c2ccc(NC(=O)c3ccc(Cl)c(S(=O)(=O)N4CCCC4)c3)cc2)CC1	GLP1R inv ag 3.55µM
CC(C)Cn1nc(C(=O)N2CCc3ccccc32)c2ccccc2c1=O	GLP1R inv ag 11µM
CC(C1=C(CCN(C)C)Cc2ccccc21)c1ccccn1 (stereo not drawn)	ClpP mod 32µM, GLP1R inv ag inconclusive
CC1CCc2c(sc3nnn(Cc4ccc(F)cc4)c(=O)c23)C1 (stereo not drawn)	GLP1R inv ag inconclusive (no result: GLP-1R agonist)
Cc1ccc(OCCCNCCO)c(Br)c1	GLP1R cytotox inconclusive, GLP1R inv ag 3.98µM
Cc1ccc(S(=O)(=O)Cc2ccc(C(=O)N3CCN(c4cccc(C)c4C)CC3)o2)cc1	GLP1R cytotox inconclusive, GLP1R inv ag 5µM
COc1ccc2[nH]c(=O)c(CN(Cc3ccco3)Cc3nnnn3Cc3ccccc3)cc2c1	ClpP mod 25.1µM
CCCCc1cc(=O)oc2c(C)c(OCC(=O)N3CCCC3)ccc12	ClpP mod 12.6µM
Cc1ccc(Cl)cc1N1CCN(C(=O)C2CCN(S(=O)(=O)c3cn(C)cn3)CC2)CC1	none (no result: GLP-1R agonist)
O=C(c1ccccc1Br)N1CCC(c2nc3ccccc3o2)CC1	none (no result: GLP-1R agonist)
CC(=O)c1cccc(Nc2nc(-c3cccc(C)c3)nc3ccccc23)c1	GLP1R inv ag inconclusive (no result: GLP-1R agonist)
COc1cc(SC)ccc1C(=O)Nc1ccc(S(=O)(=O)Nc2nccc(C)n2)cc1	none (no result: GLP-1R agonist)
CCOC(=O)Nc1ccc2c(c1)N(C(=O)OC)c1ccccc1CC2	none
COc1cc(NC2c3ccccc3C(=O)N2Cc2ccccc2Cl)cc(OC)c1 (stereo not drawn)	GLP1R inv ag 10µM
COC(=O)c1sccc1S(=O)(=O)N(CC(=O)Nc1cc(F)ccc1F)c1ccc(C)c(C)c1	GLP1R inv ag inconclusive (no result: GLP-1R agonist)
Cc1cc(C)n(C(=O)c2ccccc2[N+](=O)[O-])n1	ClpP mod 35µM
CCc1ccc(OCCNC(=O)c2ccccc2SCc2ccccc2)cc1	ClpP mod 28µM, GLP1R inv ag 7.1µM
COc1ccc2c(c1)CCc1sc(NC(=O)c3ccc(C)cc3)nc1-2	ClpP mod 35µM
Cc1ccccc1NC(=O)Cn1c(=O)n(Cc2ccccc2)c(=O)c2sc3ccccc3c21	ClpP mod inconclusive
COc1ccc(CCNC(=O)c2[nH]c(C)c(C(C)=O)c2C)cc1	ClpP mod 35µM
COc1ccc(CCNC(=O)CCCn2c(=O)c3cccn3c3ccc(F)cc32)cc1OC	none (no result: GLP-1R agonist)
N#C/C(=C\c1ccc(OCc2ccc(C(=O)O)cc2)cc1)C(=O)N1CCOCC1	GLP1R inv ag 1µM
CCOC(=O)c1[nH]c2cc3c(cc2c1NC(=O)CN1CCC2(CC1)OCCO2)OCO3	ClpP mod inconclusive
CC(CCC(C)[n+]1cccc(Br)c1)[n+]1cccc(Br)c1 (stereo not drawn)	none (no result: GLP-1R agonist, GLP1R cytotox, GLP1R inv ag)
CCC(C(=O)NCCc1ccc(Cl)cc1)n1nc(C)c2c(C)n(-c3ccccc3)nc2c1=O (stereo not drawn)	none (no result: GLP-1R agonist)
COc1cccc(-n2c(=O)c3c4c(sc3n(Cc3ccc(C)cc3)c2=O)CCCC4)c1	none (no result: GLP-1R agonist)
CCOC(=O)N1CCN(c2ccc(S(=O)(=O)N3CCOCC3)cn2)CC1	ClpP mod 28µM
COc1ccc(CNC(=O)CN2CCC(C(=O)c3ccc(OC)cc3)CC2)cc1	GLP1R cytotox inconclusive, GLP1R inv ag 10µM
CCn1c(C)cs/c1=N\S(=O)(=O)c1ccccc1	none
COc1ccc(N2CCN(C(=O)c3ccc(-c4nc(COc5ccccc5)c(C)o4)cc3)CC2)cc1	none (no result: GLP-1R agonist)
COc1ccccc1Nc1nc(N)nc(CN2CCN(c3ccccc3F)CC2)n1	GLP1R inv ag inconclusive
CN(C(=S)NC(=O)c1ccccc1Br)C1CCCCC1	GLP1R cytotox inconclusive, GLP1R inv ag 10µM
Cc1ccc2c(c1)cc(C(=O)NCc1ccccc1C)n2C	ClpP mod inconclusive, GLP1R inv ag inconclusive (no result: GLP-1R agonist)
Cc1cccc(C2=NN(c3ccc(Br)cc3)[C@@H](C(=O)N3CCOC3=O)[C@@H]2c2ccc(Cl)cc2)c1	GLP1R inv ag inconclusive
COc1ccc(OCc2nc3c4c(-c5ccccc5)c(-c5ccccc5)oc4ncn3n2)cc1	none (no result: GLP-1R agonist)
COc1ccc(-c2nc(CCNC(=O)Cc3ccc(F)cc3)cs2)cc1	ClpP mod 22µM, GLP1R inv ag inconclusive (no result: GLP-1R agonist)
Clc1ccc2nc(-c3ccc(Br)s3)cn2c1	ClpP mod 20µM
Cc1cccc(CSc2nnc3[nH]c(=O)cc(-c4ccccc4)n23)c1	ClpP mod inconclusive (no result: GLP-1R agonist)
CCOC(=O)c1cc(C#N)c(NCc2ccccc2)nc1C	ClpP mod 32µM
O=S(=O)(c1ccccc1F)N1CCN(c2nc(-c3cccs3)nc3ccccc23)CC1	none (no result: GLP-1R agonist, GLP1R cytotox, GLP1R inv ag)
COc1cccc(CNC(=O)C2CCN(c3nnc(-n4c(C)ccc4C)s3)CC2)c1OC	none (no result: GLP-1R agonist)
Cc1ccnc(-n2c(C)cc(/C=N/NC(=O)COc3cccc4cccnc34)c2C)c1	ClpP mod 14µM
CC1=C(C(=O)OCc2ccccc2)C(c2cccs2)N2C(=O)CCSC2=N1 (stereo not drawn)	GLP1R inv ag 11µM (no result: ClpP mod)
COc1cc(SC)ccc1C(=O)Nc1ccc(Cl)cn1	GLP1R inv ag 2.24µM (no result: ClpP mod)
COc1cccc(NC2c3ccccc3C(=O)N2Cc2ccccc2Cl)c1 (stereo not drawn)	GLP1R inv ag inconclusive (no result: ClpP mod)
COC(=O)c1c(SC)nc2ccccc2c1OCc1ccc(C)cc1C	GLP1R inv ag inconclusive (no result: GLP-1R agonist)
COC(=O)c1cn(NC(=O)/C=C/c2cc(OC)ccc2OC)c(=O)c2ccccc12	ClpP mod 28.2µM
COc1ccc(CNc2oc(-c3ccc(COc4ccc(OC)cc4)o3)nc2C#N)cc1	ClpP mod 22µM, GLP1R inv ag inconclusive (no result: GLP-1R agonist)
CC(=O)N1CCC2(CC1)CC(=O)c1cc(OCC(=O)N3CCOCC3)ccc1O2	none
Cc1cccc2sc(N(CCCN(C)C)C(=O)COc3ccccc3)nc12	GLP1R cytotox inconclusive (no result: GLP-1R agonist)
Cc1cccc(N(C)C(CNS(=O)(=O)c2ccccc2)c2ccccc2)c1 (stereo not drawn)	GLP1R inv ag 10µM (no result: GLP-1R agonist)
CCCCC1=NN(C(=O)c2ccco2)C(O)(C(F)(F)F)C1 (stereo not drawn)	GLP1R cytotox inconclusive, GLP1R inv ag 2.2µM (no result: ClpP mod)
CCC(C)c1ccc(OCC(=O)Nc2cccc(-c3nc4ncccc4o3)c2)cc1 (stereo not drawn)	ClpP mod inconclusive, GLP1R inv ag inconclusive (no result: GLP-1R agonist)
COc1ccc(NC2CCCN(C(=O)CCN3CCCC3=O)C2)cc1 (stereo not drawn)	none
Nc1nc(-c2ccccc2)c(CCCOc2ccc(NC(=O)CBr)cc2)c(=O)[nH]1	GLP1R cytotox 10µM
